Records with an inconclusive call do not appear. Calls of active or inactive are those of the source. Unless noted, the call rests on the fitted dose curve.
Assays:
[1] = Stat Signaling Pathway (AID 446; active means well fitted curve in either direction with a large enough effect, not every such curve was filed as active;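 further: ME-180 cervical cancer cells given 40 pM IL-6 alongside compound; SIE-controlled beta-lactamase reporter measured as 460/530 nm FRET emission ratio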); settings: ME-180 SIE beta-lactamase reporter, IL-6 stimulated, 5 h; series mostly up to 17.2 µM
Summary of the method: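 Screening format detects activators and inhibitors alike: ME-180 SIE-bla cells stimulated at 40 pM IL-6 for 5 hrs with compound, then dual-emission beta-lactamase read at 405 nm excitation.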

[2] = Cell Viability - Jurkat (AID 426;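 active means dose-dependent loss of cell ATP signal giving a full or clear fitted curve, ranked by lower potency value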;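 further: potency means the concentration at half of the fitted maximal effect; cells exposed to compound for 40 hours at 37 °C before ATP read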); settings: qHTS
Summary of the method: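 Seed 5000 Jurkat E6-1 cells/well; add compound; incubate 40 hr at 37 °C; add CellTiter-Glo; wait 20 min at room temperature; read luminescence. Fit concentration-response with Hill equation for AC50.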

[3] = Cell Viability - Hek293 (AID 427;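 active means compounds whose dose-response curve shows a full or clear partial loss of cell viability, called from curve shape rather than a numeric limit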;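 further: potency means the concentration at half of the fitted maximal effect; cells exposed to compound for 40 hours at 37 °C before reading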); settings: qHTS
Summary of the method: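 qHTS, human embryonic kidney (adenovirus-transformed) cells; 40 hr cpd, 37 °C; CellTiter-Glo ATP luminescence. Norm: DMSO = 0, 100 uM tamoxifen = 100% inhibition. Hill-fit AC50.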

[4] = Cell Viability - HepG2 (AID 433); settings: qHTS;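 further: potency means the concentration at half of the fitted maximal effect; cells exposed to compound for 40 hours; potency for ATP loss meaning cytotoxicity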
Summary of the method: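 HepG2 cells, 1500 per well, treated 40 hr at 37 °C in complete medium; viability from intracellular ATP by CellTiter-Glo luminescence. Normalized to DMSO and 100 uM tamoxifen; AC50 from Hill fit of qHTS concentration-response.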

[5] = Cell Viability - MRC5 (AID 434); settings: MRC5 lung fibroblast viability, qHTS;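 further: potency means the concentration at half of the fitted maximal effect; cells exposed to compound for 40 hours at 37 °C; potency reflects cytotoxicity seen as loss of intracellular ATP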
Summary of the method: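 qHTS cytotoxicity in human lung fibroblast MRC5 cells; 40 hr treatment, 37 °C; cellular ATP by luciferase luminescence; DMSO = 0%, 100 uM tamoxifen = 100% inhibition; Hill-fit AC50.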

[6] = Cell Viability - SK-N-SH (AID 435); settings: SK-N-SH neuroblastoma cell viability qHTS;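 further: potency means the concentration at half of the fitted maximal effect; compound exposure lasted 40 h at 37 °C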
Summary of the method: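 SK-N-SH neuroblastoma cells (1500/well) treated 40 h at 37 °C in complete medium; viability read as cellular ATP by CellTiter-Glo luminescence. Normalized to DMSO and 100 uM tamoxifen; AC50 from Hill fits of qHTS concentration-response.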

Measured: Potency

CC1CCc2cc(F)cc3c(=O)c(C(=O)O)cn1c23 (stereo unspecified)
inactive: [1]

CC(=O)Nc1cccc(O)c1
inactive: [2] > 92 µM | [3] > 92 µM | [4] > 92 µM | [5] > 92 µM | [6] > 92 µM

CCCCOC(=O)c1ccc(N)cc1
inactive: [2] > 92 µM | [3] > 92 µM | [4] > 92 µM | [5] > 92 µM | [6] > 92 µM | [1]

CC(=O)OCC(COC(C)=O)OC(C)=O
inactive: [2] > 92 µM | [3] > 92 µM | [4] > 92 µM | [5] > 92 µM | [6] > 92 µM

O=C1c2cccc(O)c2C(=O)c2c(O)cccc21
inactive: [3] > 92 µM | [4] > 92 µM | [5] > 92 µM

Cc1cc(=O)[nH]c(=S)[nH]1
inactive: [2] > 92 µM | [3] > 92 µM | [4] > 92 µM | [5] > 92 µM | [6] > 92 µM

Cc1c(N(C)C)c(=O)n(-c2ccccc2)n1C
inactive: [2] > 92 µM | [3] > 92 µM | [4] > 92 µM | [5] > 92 µM | [6] > 92 µM | [1]

FC(F)(F)C(Cl)Br (stereo unspecified)
inactive: [2] > 92 µM | [3] > 92 µM | [4] > 92 µM | [5] > 92 µM | [6] > 92 µM

NS(=O)(=O)c1cc2c(cc1C(F)(F)F)NCNS2(=O)=O
inactive: [1]

CC(=O)N[C@@H](CC(C)C)C(=O)O
inactive: [1]

CC1CC(OC(=O)c2ccccc2O)CC(C)(C)C1 (stereo unspecified)
inactive: [2] > 92 µM | [3] > 92 µM | [4] > 92 µM | [5] > 92 µM | [6] > 92 µM

CCCNC(C)(C)COC(=O)c1ccccc1
inactive: [1]

COc1ccc(O)cc1
inactive: [2] > 92 µM | [3] > 92 µM | [4] > 92 µM | [5] > 92 µM | [6] > 92 µM

CC(=O)Nc1ccccc1
inactive: [2] > 92 µM | [3] > 92 µM | [4] > 92 µM | [5] > 92 µM | [6] > 92 µM

CCCCCC(N)=O
inactive: [2] > 92 µM | [3] > 92 µM | [4] > 92 µM | [5] > 92 µM | [6] > 92 µM

CCCCCCCC(=O)OCC(COC(=O)CCCCCCC)OC(=O)CCCCCCC
inactive: [2] > 92 µM | [3] > 92 µM | [4] > 92 µM | [5] > 92 µM | [6] > 92 µM

O=C(O)CCCCC1CCSS1 (stereo unspecified)
inactive: [2] > 92 µM | [3] > 92 µM | [4] > 92 µM | [5] > 92 µM | [6] > 92 µM

CN1CCCN=C1COC(=O)C(O)(c1ccccc1)C1CCCCC1 (stereo unspecified)
inactive: [1]

NC(=O)CC[C@@H](N)C(=O)O
inactive: [1]

NC(N)=NCCN1CCCCCCC1
inactive: [1]

O=C(c1ccccc1)C(O)c1ccccc1 (stereo unspecified)
inactive: [2] > 92 µM | [3] > 92 µM | [4] > 92 µM | [5] > 92 µM | [6] > 92 µM

CN1C(C)(C)CCCC1(C)C
inactive: [1]

CCS(=O)(=O)CCn1c([N+](=O)[O-])cnc1C
inactive: [1]

Cc1c(NC(=O)c2cccnc2)c(=O)n(-c2ccccc2)n1C
inactive: [1]

CC(=O)[C@@]1(O)CC[C@H]2[C@@H]3C[C@H](C)C4=CC(=O)C=C[C@]4(C)[C@@]3(F)[C@@H](O)C[C@@]21C
inactive: [1]

O=C1C(c2[nH]c3ccccc3c2O)=Nc2ccccc21
inactive: [2] > 92 µM | [3] > 92 µM | [4] > 92 µM | [5] > 92 µM | [6] > 92 µM

CCCC(O)C(CC)CO (stereo unspecified)
inactive: [2] > 92 µM | [3] > 92 µM | [4] > 92 µM | [5] > 92 µM | [6] > 92 µM

CC1(C)S[C@@H]2[C@H](NC(=O)C(C(=O)O)c3ccccc3)C(=O)N2[C@H]1C(=O)O (stereo partly specified)
inactive: [1]

CC(=O)Nc1ccc(C(=O)O)cc1
inactive: [2] > 92 µM | [3] > 92 µM | [4] > 92 µM | [5] > 92 µM | [6] > 92 µM

O=C(O)CCCc1ccccc1
inactive: [1]

OC(CCN1CCCC1)(c1ccccc1)C1CCCCC1 (stereo unspecified)
inactive: [1]

Nc1ccc(S(=O)(=O)c2ccc(N)cc2)cc1
inactive: [2] > 92 µM | [3] > 92 µM | [4] > 92 µM | [5] > 92 µM | [6] > 92 µM | [1]

COc1ccc(NS(=O)(=O)c2ccc(N)cc2)nn1
inactive: [1]

From PubChem BioAssay (NCATS)
